Results filed as inconclusive are left out. Entries that show only a call come without a potency. Active and inactive are the calls of the source. Calls follow the shape of the dose curve; as a rule, active = well fitted activation curve with a large enough effect in the repeat runs; inconclusive = weak or mixed curves, or effect the other way; inactive = no such curve, though single readings can be large or run the other way.

This assay in a line: qHTS assay to identify small molecule agonists of the estrogen related receptor signaling pathway with the pleiotropic PPARgamma coactivator (PGC) from Tox21 10K library (AID 1224842). Also: nearly all actives have a fitted effect of over 15% in size. To be noted: PGC/ERR reporter cell line, luciferase ONE-Glo, 18 h; series mostly up to 92.4 µM. The source says: National Center for Advancing Translational Sciences [NCATS] NIH Chemical Genomics Center [NCGC] U.S. Environmental Protection Agency [EPA] National Institutes of Environmental Health Sciences [NIEHS] National Toxicology Program [NTP] Assay overview: Estrogen related receptors (ERRs), the first orphan nuclear receptors discovered, play an important role in the control of cellular energy metabolism. ERRs are required for high-energy production in response to the environmental challenges. The pleiotropic PPARgamma coactivator (PGC) is a major partner of ERR and a key regulator in energy homeostasis. Together they have been implicated in the etiology of metabolic disorders such as Type 2 diabetes and metabolic syndrome. ERR-alpha was also identified as an adverse marker for breast cancer progression; ERR-alpha-positive tumors have a poor prognosis. To screen and to identify environmental compounds that perturb the PGC/ERR signaling pathways could provide valuable information for potential therapeutic or preventive measures in the treatment of metabolic disease. For identifying PGC/ERR agonists, PGC/ERR cell line (provided by NTP) has been used to screen Tox21 10K library.
Assay Protocol Summary: The PGC/ERR cells were dispensed at 2,000 cells/5 ul/well in 1536-well white plates using a Multidrop dispenser. After the assay plates were incubated at a 37 C/5% CO2 incubator for 6 hours, 23 nL of compounds dissolved in DMSO, positive and negative controls or DMSO only was transferred to the assay plate by a pin tool. The plates were incubated at 37 C for 18 hours. 4 ul/well of One-Glo reagent was added into the assay plates using a Flying Reagent Dispenser. After 30-minute incubation at room temperature, the luminescence intensity in the plates was measured using a ViewLux plate reader.
Background: In qHTS, concentration-response curves come from the screen itself.
For `O=c1c2ccccc2c(=O)c2c1cc(Cl)c1[nH]c3c([nH]c12)c(Cl)cc1c(=O)c2ccccc2c(=O)c13`, the Potency result was “inactive”.
Under `CCOP(=S)(OCC)Oc1cc(C)nc(N(CC)CC)n1` stands “inactive”; under `C=CCOC(=O)c1ccccc1N`, “inactive”.
For `Oc1cc(Cl)c(Cl)c(Cl)c1Cl` the value was “inactive”; for `O=NN(CCO)CCO`, “inactive”.
For `Cc1c([N+](=O)[O-])c(C)c([N+](=O)[O-])c(C(C)(C)C)c1[N+](=O)[O-]` the value was “inactive”; for `CC(=O)[O][Sn]([c]1ccccc1)([c]1ccccc1)[c]1ccccc1`, “inactive”.
Turning to `CCCCON=O`, the Potency result was “inactive”.
Under `CCC1COC(Cn2cncn2)(c2ccc(Cl)cc2Cl)O1` (stereo not given) stands “inactive”; under `C[C@]12C/C(=C/O)C(=O)C[C@@H]1CC[C@@H]1[C@@H]2CC[C@@]2(C)[C@H]1CC[C@]2(C)O`, “inactive”.
For `O=C1C(Cl)=C(Cl)C(=O)C(Cl)=C1Cl` the value was “inactive”; for `COP(=S)(OC)Oc1nc(Cl)c(Cl)cc1Cl`, “inactive”.
As to `CNC(=O)Oc1cc(C)cc(C(C)C)c1`, the Potency result was “inactive”.
Regarding `CCN(CC)CCN1C(=O)CN=C(c2ccccc2F)c2cc(Cl)ccc21`, the Potency result was “inactive”.
With `CCOC(=O)CCN(SN(C)C(=O)Oc1cccc2c1OC(C)(C)C2)C(C)C`, the Potency entry was “inactive”.
With `O=c1[nH]c2cc(Cl)ccc2n1C1CCNCC1`, the Potency result is “inactive”.
For `O=Cc1ccccc1` the value was “inactive”; for `O=[N+]([O-])c1ccc(CCl)cc1`, “inactive”; for `O=[N+]([O-])c1ccccc1-c1ccccc1`, “inactive”.
As for `CN1CCc2cc(Cl)c(O)cc2[C@H]2c3ccccc3CC[C@@H]21`, the Potency result is “inactive”.
Under `CSSC` stands “inactive”; under `CN1CCc2cc3c(cc2C1O)OCO3` (stereo not given), “inactive”; under `Clc1ccc(C2(Cn3cncn3)OCCO2)c(Cl)c1`, “inactive”.
For `ClCBr` the value was “inactive”; for `Nc1cc(Cl)ccc1Cl`, “inactive”; for `CC(=O)[O][Pb]([c]1ccccc1)([c]1ccccc1)[c]1ccccc1`, “inactive”.
Under `N#CC(C#N)=NNc1cccc(Cl)c1` stands “inactive”; under `Cc1cnc2c(C(=O)O)c(Cl)ccc2c1`, “inactive”.
Turning to `CCCCN(CCCC)C(=S)S`, the Potency entry is “inactive”.
Under `CN=C=O` stands “inactive”.
For `Oc1cccc(Cl)c1Cl` the value was “inactive”; for `O=c1[nH]c(Cl)c(Cl)cc1Cl`, “inactive”; for `Brc1cccc(-c2ccccc2)c1`, “inactive”.
In the case of `Cc1c([N+](=O)[O-])cc2c(c1[N+](=O)[O-])C(C)(C)CC2(C)C`, the Potency entry is “inactive”.
Under `C[C@H]1[C@H](c2ccc(Cl)cc2)SC(=O)N1C(=O)NC1CCCCC1` stands “inactive”; under `COP(=S)(OC)Oc1ccc([N+](=O)[O-])c(C)c1`, “inactive”; under `CC(Cc1ccc2c(c1)OCO2)NO` (stereo not given), “inactive”.
For `O=C(CCCCl)c1ccc(F)cc1` the value was “inactive”; for `CC(Cc1ccc(OCC(=O)O)cc1)NCC(O)c1csc(C(F)(F)F)n1` (stereo not given), “inactive”.
For `Cc1nn(-c2cc(NS(C)(=O)=O)c(Cl)cc2Cl)c(=O)n1C(F)F` the value was “inactive”.

For the origin of these results see PubChem BioAssay (Tox21).
